In PubChem BioAssay (NCI):
Compounds without any hit were thinned out: in the full panel of roughly 79,000, 15% have a hit. Values without a mark were called inactive. Activity calls are given as the source filed them. Cut-off read from the data, not from the text of the source: active = growth inhibition above about 70%; inactive = the rest.

Assay: NCI Yeast Anticancer Drug Screen. Data for the mec2-1 strain (AID 157)
Details: S. cerevisiae mec2-1 strain, at 50.0 µM (retest, dose inferred, filed as 5.0), stronger effect = higher value
In short: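 Compounds were applied to mec2-1 yeast cells. Their growth was then compared with that of vehicle-treated cultures to give growth inhibition.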

SMILES | growth inhibition
O=[N+]([O-])c1cc(F)c(Sc2cc(Br)c([N+](=O)[O-])cc2F)cc1Br | -8%
C=CS(=O)(=O)c1ccc(C)cc1 | 70% (active)
NC(CSSCC(N)C(=O)Nc1ccc2ccccc2c1)C(=O)Nc1ccc2ccccc2c1 (stereo not given) | 100% (active)
COc1ccc(C2=CCC3C4CC=C5CC(O)CCC5(C)C4CCC23C)s1 (stereo not given) | 63%
O=C(O)COc1ccccc1C(=O)O | -3%
O=[N+]([O-])c1ccc(NNS(=O)(=O)c2ccccc2)c([N+](=O)[O-])c1 | -4%
CCOc1nc(N)nc(C)c1N=Nc1ccc(Cl)cc1 | 58%
Nc1ccc2c(c1)CCc1ccccc1-2 | 10%
O=c1c2cc3c(cc2c2cccc4c2n1CCC4)OCO3 | 12%
O=C(COc1ccc(Br)cc1Br)N1N=C(c2ccc([N+](=O)[O-])o2)CC1(O)c1ccccc1 (stereo not given) | 6%
Nc1cc(Br)cc2c1[nH]c1ccc(Br)cc12 | 98% (active)
Clc1ccccc1CCc1cc(-c2ccccc2)n[nH]1 | 98% (active)
O=C(CSc1nnc(-c2ccc(N=Cc3ccc(Cl)cc3)cc2)o1)Nc1ccccc1Cl | 44%
COC(=O)CCCCC(=O)N(C(C)C)C(C)C | -1%
CCc1ccccc1NC(=O)C(=O)CC(=O)c1ccc(Cl)s1 | -40%
CCNC(=S)N/N=C/c1ccccn1 | 92% (active)
[N-]=[N+]=Nc1c(C=O)c(=O)n(-c2ccccc2)c2ccccc12 | 60%
COc1cc2c(c(O)c1C)C(=O)C(Cl)=CC2=O | 99% (active)
O=c1[nH]c(=O)c2cc([N+](=O)[O-])cc([N+](=O)[O-])c2[nH]1 | 57%
CCOC(=O)NC(=S)Nc1ccsc1 | -1%

SMILES | growth inhibition
O=C(/C(O)=C(\O)C(=O)N(C1CCCCC1)C1CCCCC1)N(C1CCCCC1)C1CCCCC1 | 89% (active)
Nc1nccc2c1ncn2C1C=C(CO)C(O)C1O (stereo not given) | 90% (active)
NC(=Nc1ccccc1)c1ccc2c(c1)c1c(n2Cc2ccccc2)CCCC1 | 97% (active)
CC/C(=C(/CC)c1ccc(O)cc1)c1ccc([O-])cc1.CC/C(=C(/CC)c1ccc(O)cc1)c1ccc([O-])cc1.O=C([CH-]C(=O)c1ccccc1)c1ccccc1.O=C([CH-]C(=O)c1ccccc1)c1ccccc1.[Ti+4] | 97% (active)
CC(=O)c1c(O)c2ccc(Cl)cc2[nH]c1=O | 87% (active)
CCOC(=O)c1cnccc1CC1(C#N)c2ccccc2C=CN1C(=O)c1ccccc1 (stereo not given) | 83% (active)
O=c1cc(-c2ccccc2)oc(-c2ccccc2)c1 | -50%
CCCCCC/C=C\C=O | 13%
O=C1NC(=O)C(c2ccccc2)(c2ccccc2)C2CC3c4[nH]c5ccccc5c4CCN3CC12 (stereo not given) | 63%
Nc1ccc(-c2ccc(N)cc2S(=O)(=O)O)c(S(=O)(=O)O)c1 | -5%
Oc1ccc2ccccc2c1/C=N\Sc1ccccc1 | 99% (active)
CCCC(C)c1ccc(O)cc1 (stereo not given) | 16%
CCOC(=O)/C(=C\c1ccc(Cl)cc1)C(C)=O | 99% (active)
O=C(O)C(SC1=NNC2(C(=O)N1)c1ccccc1-c1ccccc12)SC1=NNC2(C(=O)N1)c1ccccc1-c1ccccc12 | 92% (active)
Cc1sc(Cc2ccccc2)nc1-c1ccc(N=Cc2ccc(N(CCOS(C)(=O)=O)CCOS(C)(=O)=O)cc2)cc1 | 97% (active)
CCCCc1ccc(Nc2nc(N)c3[nH]cnc3n2)cc1 | 26%
O=C(c1c(F)c(F)c(F)c(F)c1F)n1c(=S)n(C(=O)c2c(F)c(F)c(F)c(F)c2F)c2ccccc21 | 90% (active)
Cc1ccnc2sc3ccccc3c(=O)c12 | 93% (active)
O=[N+]([O-])c1ccc2c(c1)CCc1ccccc1-2 | 37%
NNc1ccc(Br)cc1 | 98% (active)

Same assay, conditions: S. cerevisiae mec2-1 strain, at 50.0 µM, stronger effect = higher value

SMILES | growth inhibition
O=[N+]([O-])c1cc(F)c(Sc2cc(Br)c([N+](=O)[O-])cc2F)cc1Br | 9.55%
C=CS(=O)(=O)c1ccc(C)cc1 | 78.7% (active)
NC(CSSCC(N)C(=O)Nc1ccc2ccccc2c1)C(=O)Nc1ccc2ccccc2c1 (stereo not given) | 91.7% (active)
COc1ccc(C2=CCC3C4CC=C5CC(O)CCC5(C)C4CCC23C)s1 (stereo not given) | 64.1%
O=C(O)COc1ccccc1C(=O)O | 29.4%
O=[N+]([O-])c1ccc(NNS(=O)(=O)c2ccccc2)c([N+](=O)[O-])c1 | 16.3%
CCOc1nc(N)nc(C)c1N=Nc1ccc(Cl)cc1 | 67.7%
Nc1ccc2c(c1)CCc1ccccc1-2 | 43.6%
O=c1c2cc3c(cc2c2cccc4c2n1CCC4)OCO3 | 23.4%
O=C(COc1ccc(Br)cc1Br)N1N=C(c2ccc([N+](=O)[O-])o2)CC1(O)c1ccccc1 (stereo not given) | 71.2% (active)
Nc1cc(Br)cc2c1[nH]c1ccc(Br)cc12 | 99% (active)
Clc1ccccc1CCc1cc(-c2ccccc2)n[nH]1 | 94.7% (active)
O=C(CSc1nnc(-c2ccc(N=Cc3ccc(Cl)cc3)cc2)o1)Nc1ccccc1Cl | -11.8%
COC(=O)CCCCC(=O)N(C(C)C)C(C)C | -14.4%
CCc1ccccc1NC(=O)C(=O)CC(=O)c1ccc(Cl)s1 | 2.6%
CCNC(=S)N/N=C/c1ccccn1 | 84% (active)
[N-]=[N+]=Nc1c(C=O)c(=O)n(-c2ccccc2)c2ccccc12 | 80.4% (active)
COc1cc2c(c(O)c1C)C(=O)C(Cl)=CC2=O | 99.2% (active)
O=c1[nH]c(=O)c2cc([N+](=O)[O-])cc([N+](=O)[O-])c2[nH]1 | 73.7% (active)
CCOC(=O)NC(=S)Nc1ccsc1 | 11.4%

SMILES | growth inhibition
O=C(/C(O)=C(\O)C(=O)N(C1CCCCC1)C1CCCCC1)N(C1CCCCC1)C1CCCCC1 | 98.2% (active)
Nc1nccc2c1ncn2C1C=C(CO)C(O)C1O (stereo not given) | 45.4%
NC(=Nc1ccccc1)c1ccc2c(c1)c1c(n2Cc2ccccc2)CCCC1 | 99.2% (active)
CC/C(=C(/CC)c1ccc(O)cc1)c1ccc([O-])cc1.CC/C(=C(/CC)c1ccc(O)cc1)c1ccc([O-])cc1.O=C([CH-]C(=O)c1ccccc1)c1ccccc1.O=C([CH-]C(=O)c1ccccc1)c1ccccc1.[Ti+4] | 92% (active)
CC(=O)c1c(O)c2ccc(Cl)cc2[nH]c1=O | 14.7%
CCOC(=O)c1cnccc1CC1(C#N)c2ccccc2C=CN1C(=O)c1ccccc1 (stereo not given) | 83.5% (active)
O=c1cc(-c2ccccc2)oc(-c2ccccc2)c1 | 19.4%
CCCCCC/C=C\C=O | 37.1%
O=C1NC(=O)C(c2ccccc2)(c2ccccc2)C2CC3c4[nH]c5ccccc5c4CCN3CC12 (stereo not given) | 59.1%
Nc1ccc(-c2ccc(N)cc2S(=O)(=O)O)c(S(=O)(=O)O)c1 | -14.2%
Oc1ccc2ccccc2c1/C=N\Sc1ccccc1 | 99.3% (active)
CCCC(C)c1ccc(O)cc1 (stereo not given) | 43.9%
CCOC(=O)/C(=C\c1ccc(Cl)cc1)C(C)=O | 94.5% (active)
O=C(O)C(SC1=NNC2(C(=O)N1)c1ccccc1-c1ccccc12)SC1=NNC2(C(=O)N1)c1ccccc1-c1ccccc12 | 96.3% (active)
Cc1sc(Cc2ccccc2)nc1-c1ccc(N=Cc2ccc(N(CCOS(C)(=O)=O)CCOS(C)(=O)=O)cc2)cc1 | 97.8% (active)
CCCCc1ccc(Nc2nc(N)c3[nH]cnc3n2)cc1 | 84% (active)
O=C(c1c(F)c(F)c(F)c(F)c1F)n1c(=S)n(C(=O)c2c(F)c(F)c(F)c(F)c2F)c2ccccc21 | 71.4% (active)
Cc1ccnc2sc3ccccc3c(=O)c12 | 82.5% (active)
O=[N+]([O-])c1ccc2c(c1)CCc1ccccc1-2 | -2.75%
NNc1ccc(Br)cc1 | 92.2% (active)
